Tb PYK inh – blocks Trypanosoma brucei pyruvate kinase; TbPYK enzyme, Kinase-Glo Plus ATP luminescence, 45 min; Potency, µM (titrated, usually from 76.8 µM), inactives show at the highest dose activity, negative = inhibition, most hits filed as inhibitors; 410,000 tested, 0.12% active; note: potency is the fitted concentration of half-maximal effect; % is set by controls: 0 for no effect and ±100 for the full control effect; nearly all actives have a fitted effect of over 50% in size
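ADP (130 uM final) triggers the TbPYK reaction after compound addition; incubation is 45 min at room temperature. Kinase-Glo Plus is then added and luminescence imaged. Normalized data are fitted to concentration-effect curves.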
Cycloheximide cs – counter-screen hit for Shiga toxin inhibitors, cycloheximide; cell reporter, cycloheximide protein synthesis inhibition counterscreen; max response, %; 300,000 tested, 12% active; AID 2314; in the data active = max response mostly above about 13%, no sharp cut-off; inactive = mostly below about 14%; note: read at 38.3 µM for the half of the compounds with a filed dose; 0% is about no effect
Shiga inhibitor – inhibitors of Shiga toxin in Vero cells. Vero cells, Shiga toxin protein synthesis inhibition reporter. inhibition, % at 38.7 µM. 290,000 tested, 9.2% active. AID 2315; in the data active = inhibition mostly above about 28%, no sharp cut-off; inactive = mostly below about 43%; note: 0% is about no effect
LmPK inhibitor – inhibitors of Leishmania mexicana pyruvate kinase; Q27686; purified LmPK, Kinase-Glo ATP luminescence, 1 h; Potency, µM (titrated, usually from 57.5 µM), for the others: at the highest dose activity change, negative = inhibition, actives largely listed as inhibitors; 290,000 tested, 0.37% active; AID 1721; note: potency is the fitted concentration of half-maximal effect; % is set by controls: 0 for no effect and ±100 for the full control effect
Target sequence (Q27686 whole entry, looked up): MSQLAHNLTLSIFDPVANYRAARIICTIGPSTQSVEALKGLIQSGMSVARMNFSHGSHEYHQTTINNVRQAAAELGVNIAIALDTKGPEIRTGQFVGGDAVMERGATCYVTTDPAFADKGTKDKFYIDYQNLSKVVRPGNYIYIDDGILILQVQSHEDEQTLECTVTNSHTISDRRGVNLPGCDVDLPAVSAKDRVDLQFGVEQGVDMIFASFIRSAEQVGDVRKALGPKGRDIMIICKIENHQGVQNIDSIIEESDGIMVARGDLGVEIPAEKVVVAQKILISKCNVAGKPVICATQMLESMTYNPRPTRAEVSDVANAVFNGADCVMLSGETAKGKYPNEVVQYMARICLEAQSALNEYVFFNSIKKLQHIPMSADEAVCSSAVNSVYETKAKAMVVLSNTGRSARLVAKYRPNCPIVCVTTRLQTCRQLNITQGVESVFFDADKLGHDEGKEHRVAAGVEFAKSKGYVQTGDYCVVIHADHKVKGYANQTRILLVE
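qHTS format; LmPK 0.1 nM; substrates PEP 0.5 mM and ADP 0.1 mM. One-hour room-temperature incubation, then coupled luciferase luminescence; 0.5 nM enzyme wells mark activation.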
NS1 function inh – blocks influenza NS1 protein function; Potency, µM (titrated, usually from 46.1 µM), inactives show at the highest dose activity, positive = more growth; 270,000 tested, 0.4% active; calls by dose curve; note: potency is the fitted concentration of half-maximal effect; actives are rising curves; nearly all actives have a fitted effect of over 50% in size
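Compounds were scored for reversing the slow growth caused by influenza A NS1 in S. cerevisiae, measured by optical density at 600 nm. Assay medium contained 2% galactose at pH 6.0; NS1-free yeast of the same strain were the positive control.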
SARS PLpro yeast – blocks SARS-CoV papain-like protease in a yeast assay; S. cerevisiae expressing SARS-CoV PLpro, growth rescue; Potency, µM (titrated, usually from 32.9 µM), for the others: at the highest dose activity, positive = growth rescue, most hits filed as activators; 330,000 tested, 0.19% active; calls by dose curve; note: potency is the fitted concentration of half-maximal effect; 0% is about no effect; nearly all actives have a fitted effect of over 55% in size
Numbers without * were called inactive; ? = inconclusive; . = no result given; [ ] = another dose, or the depositor's remark. The full list was thinned out, with hits kept by preference. Unless noted, calls come from the whole dose curve; as a rule, active = well fitted curve in the direction sought with a large enough effect; inconclusive = small, poorly fitted or top-dose-only effect, or another doubt; inactive = no such curve, though single readings can be large; an effect the other way counts as inactive or inconclusive.

SMILES	Tb PYK inh	Cycloheximide cs	Shiga inhibitor	LmPK inhibitor	NS1 function inh	SARS PLpro yeast
CCOc1ccc(N/C=C/C(=O)c2ccccc2)c([N+](=O)[O-])c1	25.1µM*	58.7*	46.2*	3.98µM*	-13.5%	-45.3%
CC1CCN(S(=O)(=O)c2ccc3c(c2)N(CC(=O)NCCCN2CCCC(C)C2)C(=O)CS3)CC1 (stereo not drawn)	0.0%	1.1	-10.2	-4.2%	-21.8%	-1.9%
CCOc1nc(NC(=O)NS(=O)(=O)c2ccccc2F)nc(-c2ccccc2)n1	-2.6%	21.2	53.3*	-1.4%[11.5 µM]	.	4.4%
CC(C)CC(c1nnnn1Cc1cccs1)N1CCN(c2nc3ccccc3s2)CC1 (stereo not drawn)	-1.3%	20.0*	-11.0	6.4%	7.1%	-20.3%
CC(NCc1ccc2c(c1)OCO2)C(=O)N1CCc2ccccc21 (stereo not drawn)	3.2%	-2.6	-4.7	0.2%	1.7%	-10.7%
COc1ccc(OC)c(C2CC(=O)Nc3c2c(=O)[nH]c2nc4ccccc4n32)c1 (stereo not drawn)	3.9%	.	.	.	.	.
CCN(CC)Cc1nc2nc(Cl)c(Cl)nc2[nH]1	-0.4%	.	.	.	.	.
COc1ccccc1CNC(=O)C(=O)c1cn(CC(=O)N2CCCC2)c2ccccc12	1.2%	19.6*	62.0*	-4.7%	0.1%	-1.3%
Nc1ccc(-n2cc(-c3ccccc3)[nH]c2=S)cc1	2.51µM*	33.3*	60.7*	?	-1.4%	-3.1%
Oc1ccccc1C=Nc1cccc2ccccc12	-0.5%	-3.0	1.3	-6.7%	6.7%	3.2%
CC(C)(C)c1ccc(C(=O)OCCN2CCCCC2)cc1	-1.1%	21.9*	54.9*	1.3%	0.4%	-2.7%
C/C(=N\NC(=O)NC1CCCCC1)c1ccco1	-1.2%	11.8*	22.9	-2.2%	.	-0.1%
O=c1c2ccccc2nc2n1C(CBr)CN2 (stereo not drawn)	0.0%	-2.0	-9.5	-1.2%	5.4%	0.3%
O=c1c2ccccc2[nH]c(=S)n1CC1CCCO1 (stereo not drawn)	-5.4%	.	.	.	.	.
S=C(NCc1ccco1)Nc1cc(-c2ccccc2)[nH]n1	-19.5%	28.3*	98.0*	-3.2%	-42.4%	-5.1%
COc1ccc(-c2csc(-c3cccnc3)n2)cc1C	2.9%	35.8	89.6*	-1.7%	-27.9%	-4.1%
COc1ccc(NC(=O)CSc2nc3ccccc3n2-c2ccccc2)c([N+](=O)[O-])c1	-7.8%	-3.9	-0.3	3.6%	6.5%	-2.8%
O=C(CCCCCN1C(=O)c2cccc3cccc(c23)C1=O)NC1CCS(=O)(=O)C1 (stereo not drawn)	18.1%	38.2	41.0	-3.5%	0.4%	-0.5%
CNC(=O)/C(C#N)=C/c1ccc(-c2ccccc2[N+](=O)[O-])o1	-0.7%	36.2*	34.8	0.4%	-7.7%	-1.8%
CS(=O)(=O)c1ccc2nc(NC(=O)C3CCCO3)sc2c1 (stereo not drawn)	-14.1%	0.7	31.9	3.4%	3.6%	-0.2%
COc1ccc(-c2cc3c(=O)n(CC(=O)NCc4cccnc4)ncn3n2)cc1	2.1%	27.5*	37.1*	-4.6%	-6.8%	6.9%
Cc1ccc2nc(NC(=O)CCn3c(=O)sc4ccccc43)sc2c1	5.7%	1.2	10.9	-0.6%	4.1%	-20.1%
CC#CC#Cc1cccc(=O)o1	0.4%	25.4*	61.1*	-1.4%	-51.2%	-0.8%
O=C(CCN1C(=O)C2CC=CCC2C1=O)Nc1nc(-c2ccc(F)c(F)c2)cs1 (stereo not drawn)	-0.8%	.	.	.	.	0.8%
Cc1ccc2[nH]c3ccccc3c(=O)c2c1	-0.1%	28.0*	48.5*	-4.2%	-98.3%	-10.9%
SMILES	Tb PYK inh	Cycloheximide cs	Shiga inhibitor	LmPK inhibitor	NS1 function inh	SARS PLpro yeast
Fc1cc(Br)ccc1NC(=S)Nc1ccccc1	-4.4%	50.3*	65.1*	1.1%	-11.0%	-13.0%
O=C(CSc1nnc(-c2ccc(C(F)(F)F)cn2)o1)Nc1cccc(Cl)c1	-5.0%	17.1*	56.4	2.3%	2.3%	3.0%
COC(=O)Cc1c(OC)ccn(CCc2c[nH]c3ccccc23)c1=O	-1.8%	34.3*	103.0*	0.1%	.	-1.2%
CCCCNc1cnn(-c2ccccc2)c(=O)c1Cl	-6.4%	32.5*	75.1*	1.2%	.	1.0%
CCOC(=O)CSc1nc2ccc(NC(=O)c3ccc(C)cc3)cc2s1	-29.5%	.	.	.	.	.
CC1(C(=O)NS(=O)(=O)c2ccc(F)cc2F)CCN1C(=O)CCc1ccc(Cl)cc1Cl (stereo not drawn)	-11.5%	.	.	.	.	.
COc1ccc(-c2nc(C#N)c(NCc3ccc(F)cc3)o2)cc1OC	0.7%	24.1*	44.7	1.9%	-16.9%	4.4%

Assay outcomes (PubChem)
